S2 tox: cell viability loss in ATXN counter-screen | Potency, µM (series often up to 56.7 µM), most hits filed as cytotoxic | AID 651635 | 400,000 compounds, 0.49% hits | S2 cells (HEK-293 line with an ATXN2-luciferase reporter) viability, CellTiter-Fluor protease fluorescence, 24 h; further: nearly all actives have a fitted effect of over 40% in size
TGFb inhibitor: inhibitors of TGF-b signaling | Potency, µM (series often up to 46.1 µM), actives largely listed as inhibitors | 410,000 compounds, 1.2% hits | HepG2 CAGA-GFP TGF-b/SMAD3 reporter, GFP fluorescence, 18 h; TGF-beta stimulated, 500 pg/mL final; further: nearly all actives have a fitted effect of over 65% in size
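Using HEPG2 CAGA-GFP reporter cells at 1000 cells/well, we pinned test compounds, stimulated with recombinant TGF-beta (500 pg/mL final) and measured total well GFP after 18 h.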
HT1080 IDH1KD tx: kills HT-1080 cells with IDH1 knockdown | HT-1080 IDH1 knockdown viability, ATP luminescence, 48 h | Potency, µM (doses to about 46.1 µM), hits mostly cytotoxic | 360,000 compounds, 2% hits
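Assay cells: HT-1080 with IDH1 knockdown, 750 per well, RPMI/5% FBS. Exposure: 48 h at 37 °C following 2 h pre-incubation. Read: CellTiter-Glo luminescence; fitted concentration-response, curve class assigned.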
HT1080NT lethal: kills 2HG-producing HT-1080-NT fibrosarcoma cells. HT-1080-NT fibrosarcoma viability, CellTiter-Glo ATP luminescence, 48 h. AID 686970. 360,000 compounds, 1.6% hits. Potency, µM (doses to about 46.1 µM), actives largely listed as cytotoxic;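 further: NT is the 2HG producing partner of a matched IDH1 knockdown line; nearly all actives have a fitted effect of over 55% in size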
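Fibrosarcoma NT cells, 750 per well in 5% FBS RPMI, were exposed to compound for 48 hours. Viability: CellTiter-Glo luminescence.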
HepG2 tox: kills HepG2 cells in TGF-b inhibitor counter-screen; HepG2 CAGA-GFP viability, ATP luminescence, 18 h; Potency, µM (doses to about 46.1 µM), usual class: cytotoxic; 410,000 compounds, 0.76% hits
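HepG2 CAGA-GFP cells (1000/well, DMEM with 1% FBS) received compound, then TGF-beta at 500 pg/mL final, and were incubated 18 hours at 37 degrees C. Viability was read by CellTiter-Glo luminescence. Media-only wells were set as complete cell-killing and DMSO as no toxicity.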
ATXN2 expr inh: inhibitors of ATXN2 expression; HEK-293 ATXN2-luciferase reporter, luminescence, 24 h; Potency, µM (titrated, usually from 57 µM), hits mostly inhibitors; 360,000 compounds, 0.72% hits; AID 1745845; further: nearly all actives have a fitted effect of over 55% in size
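ATXN2-luciferase reporter cells (luciferase flanked by upstream and downstream ATXN2 gene portions) were treated 24 h at 37 °C with compounds at up to 57 uM. SteadyGlo luminescence gave expression; GF-AFC fluorescence gave viability.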
Large screens that a line does not name were inactive. A selection: hits, their analogues and other compounds. The true share with any hit is near 3.8%. The call rests on the fitted dose curve; in most records, active means well fitted curve in the direction sought with a large enough effect; inconclusive means small, poorly fitted or top-dose-only effect, or another doubt; inactive means no such curve, though single readings can be large; an effect the other way counts as inactive or inconclusive.

CN(C)C(=S)N=c1ssc(=S)n1Cc1cccnc1	TGFb inhibitor 3.16µM
COc1cccc(N(CC(=O)N2CCC(C)CC2)S(=O)(=O)c2ccc(C)cc2)c1	none (no result: HT1080 IDH1KD tx, HT1080NT lethal)
CCC/C=C/c1ccc(CN2C(CC(C)C)C(=O)N(Cc3cn(Cc4ccco4)nn3)CCS2(=O)=O)cc1 (stereo not given)	S2 tox inconclusive, TGFb inhibitor 16µM, HT1080 IDH1KD tx inconclusive, HT1080NT lethal inconclusive, ATXN2 expr inh inconclusive
Clc1ccc(-c2csc3ncnc(Sc4nnnn4-c4ccccc4)c23)cc1	TGFb inhibitor 6.3µM, HepG2 tox 6.3µM (no result: S2 tox, HT1080 IDH1KD tx, HT1080NT lethal, ATXN2 expr inh)
OCCCNCc1ccc(N(c2ccccc2)c2ccccc2)cc1	S2 tox inconclusive, TGFb inhibitor inconclusive, HT1080 IDH1KD tx 16µM, HT1080NT lethal inconclusive, ATXN2 expr inh inconclusive
CCCCNC(=O)c1ccc(Cn2c(=S)[nH]c3c([nH]c4ccc(OC)cc43)c2=O)cc1	TGFb inhibitor inconclusive, HT1080 IDH1KD tx 18µM, HT1080NT lethal inconclusive, ATXN2 expr inh inconclusive (no result: S2 tox)
C[C@@H](NC(=O)Cn1cnc2c(OCc3ccccc3)ncnc21)c1cccc2ccccc12	S2 tox inconclusive, TGFb inhibitor inconclusive, HT1080 IDH1KD tx inconclusive, HT1080NT lethal inconclusive
CCOC(=O)c1c(NC(C)=O)c2c3c(sc2n1Cc1ccc(Cl)cc1)CCCC3	none (no result: S2 tox, TGFb inhibitor, HT1080 IDH1KD tx, HT1080NT lethal, ATXN2 expr inh)
CCn1c(=O)n(CC)c2cc(N3CCCC3)c(NC(=O)c3ccccc3OC)cc21	S2 tox inconclusive, HT1080 IDH1KD tx inconclusive, HT1080NT lethal inconclusive
CC(C)(C)OC(=O)NCCc1nnc(S(=O)(=O)Cc2ccc(Cl)cc2Cl)o1	TGFb inhibitor 10µM, HT1080 IDH1KD tx 16µM, HT1080NT lethal 18µM, HepG2 tox 14µM, ATXN2 expr inh inconclusive (no result: S2 tox)
COc1cc(=O)n2c(c1C(=O)N(C)Cc1nccs1)CCN(Cc1cc(C)cc(C)c1)CC2	none (no result: TGFb inhibitor, HT1080 IDH1KD tx, HT1080NT lethal, HepG2 tox, ATXN2 expr inh)
CCOc1cc(C(c2c(C)[nH]n(-c3ccccc3)c2=O)c2c(C)[nH]n(-c3ccccc3)c2=O)ccc1O	TGFb inhibitor 11µM, HepG2 tox 8.9µM, ATXN2 expr inh inconclusive (no result: S2 tox, HT1080 IDH1KD tx, HT1080NT lethal)
N#Cc1ccc(C(=O)Nc2ccccc2-c2nc3ccccc3s2)c(F)c1	none (no result: HT1080 IDH1KD tx, HT1080NT lethal)
O=c1c2c(nc3c(-c4cccc5ccccc45)c[nH]n13)CCC2	none
Cc1ccccc1OCC(=O)NC(=S)Nc1ccc2c3c(cccc13)CC2	HepG2 tox 13µM
Cc1cccc(CN2Cc3cccc4c3[C@H](C=CC4)CC2=O)c1	none (no result: S2 tox, HT1080 IDH1KD tx, HT1080NT lethal, ATXN2 expr inh)
COc1ccc(OC)c2c1C(=O)C(Cl)=C(Cl)C2=O	S2 tox 7.9µM, TGFb inhibitor 3.2µM, HT1080 IDH1KD tx 3.3µM, HT1080NT lethal inconclusive, ATXN2 expr inh 7.1µM
COc1ccc(OC)c2c1C(=O)c1ccccc1C2=O	none
COc1ccc(OC2CCN(S(=O)(=O)c3ccc(F)cc3)CC2)cc1	none
CC(C)(Sc1cc(C(C)(C)C)c(O)c(C(C)(C)C)c1)Sc1cc(C(C)(C)C)c(O)c(C(C)(C)C)c1	none
CCOc1cc(/C=N/Nc2cc(C)nc(-n3nc(C)cc3C)n2)ccc1O	S2 tox inconclusive, TGFb inhibitor inconclusive, HT1080 IDH1KD tx 5.8µM, HT1080NT lethal 5.8µM, ATXN2 expr inh 1.3µM
c1ccc(-c2ccc(-c3csc4ncnc(Sc5nnnn5-c5ccccc5)c34)cc2)cc1	TGFb inhibitor inconclusive (no result: S2 tox, HT1080 IDH1KD tx, HT1080NT lethal, ATXN2 expr inh)
Cc1ccccc1NC(=O)CSc1cn(CC(=O)N2CCCCCC2)c2ccccc12	none (no result: S2 tox, HT1080 IDH1KD tx, HT1080NT lethal, ATXN2 expr inh)
C=C1C(=O)OC2C1CCC(C)C1C=CC(=O)C12C (stereo not given)	S2 tox inconclusive, TGFb inhibitor inconclusive, HT1080 IDH1KD tx 21µM, HT1080NT lethal inconclusive, ATXN2 expr inh inconclusive
C/C(=N\OCc1cccc(C(=O)O)c1)c1ccc(Cl)cc1	ATXN2 expr inh 2.8µM
COc1ccc(-n2c(CCNC(=O)c3ccc(-c4cccc(F)c4)cc3)nnc2SC)cc1	none (no result: TGFb inhibitor, HT1080 IDH1KD tx, HT1080NT lethal, HepG2 tox, ATXN2 expr inh)
CCc1ccc(NC(=O)Cn2c(SCc3ccc(C)cc3)nc3ccncc32)cc1	TGFb inhibitor inconclusive (no result: S2 tox, HT1080 IDH1KD tx, HT1080NT lethal, ATXN2 expr inh)
O=C(C1COc2ccccc2O1)N1CCN(c2nc3ccc(F)cc3s2)CC1 (stereo not given)	TGFb inhibitor inconclusive (no result: S2 tox, HT1080 IDH1KD tx, HT1080NT lethal, ATXN2 expr inh)
Cc1ccc(NS(=O)(=O)c2cc(-c3cc(C)no3)ccc2C)c(Cl)c1	none (no result: S2 tox, HT1080 IDH1KD tx, HT1080NT lethal, ATXN2 expr inh)
CCc1ccc(NS(=O)(=O)c2ccc(-c3cc(C)no3)cc2)cc1	TGFb inhibitor inconclusive, HepG2 tox 11µM (no result: S2 tox, HT1080 IDH1KD tx, HT1080NT lethal, ATXN2 expr inh)
Cc1ccc(-c2csc3ncnc(Sc4nnnn4-c4ccccc4)c23)cc1	TGFb inhibitor 6.3µM (no result: S2 tox, HT1080 IDH1KD tx, HT1080NT lethal, ATXN2 expr inh)

High-throughput results deposited in PubChem by National Center for Advancing Translational Sciences (NCATS).
